According to ChEMBL document CHEMBL1961873, “Compounds: GSK PKIS; Assays: Nanosyn kinase panel” (2012):

Legend:
[1] = target: Sphingosine kinase 1 (Homo sapiens) (UniProt Q9NYA1); settings: at 1 µM;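 note: mean SPHK1 inhibition value reported from the GSK PKIS kinase panel screen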
[2] = target: T1, Sphingosine kinase 2 (Homo sapiens) (UniProt Q9NRA0); settings: at 0.1 µM
T1 sequence (whole entry): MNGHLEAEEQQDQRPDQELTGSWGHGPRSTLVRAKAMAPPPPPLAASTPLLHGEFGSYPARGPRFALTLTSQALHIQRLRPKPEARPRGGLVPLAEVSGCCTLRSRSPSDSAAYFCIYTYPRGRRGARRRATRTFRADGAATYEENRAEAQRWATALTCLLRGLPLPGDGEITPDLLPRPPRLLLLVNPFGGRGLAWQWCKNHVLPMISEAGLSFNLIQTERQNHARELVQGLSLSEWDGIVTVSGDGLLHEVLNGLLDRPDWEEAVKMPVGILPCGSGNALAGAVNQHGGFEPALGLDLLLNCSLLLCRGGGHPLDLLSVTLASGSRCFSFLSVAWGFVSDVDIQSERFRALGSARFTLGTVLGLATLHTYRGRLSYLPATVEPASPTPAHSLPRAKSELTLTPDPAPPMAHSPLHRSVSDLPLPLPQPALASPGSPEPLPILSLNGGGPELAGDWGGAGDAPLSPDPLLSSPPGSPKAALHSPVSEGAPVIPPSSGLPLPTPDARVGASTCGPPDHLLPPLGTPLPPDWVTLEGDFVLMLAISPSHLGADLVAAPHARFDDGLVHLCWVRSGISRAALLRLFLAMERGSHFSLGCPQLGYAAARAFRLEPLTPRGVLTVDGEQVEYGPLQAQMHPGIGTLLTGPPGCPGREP

[3] = target: T1, Sphingosine kinase 2 (Homo sapiens); settings: at 1 µM
[4] = target: Casein kinase II subunit alpha (Homo sapiens) (UniProt P68400); settings: at 0.1 µM
[5] = target: Casein kinase II subunit alpha (Homo sapiens) (UniProt P68400); settings: at 1 µM
[6] = target: T2, Inhibitor of nuclear factor kappa-B kinase subunit alpha (Homo sapiens) (UniProt O15111); settings: at 0.1 µM;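 note: mean percent inhibition from GSK PKIS profiling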
T2 sequence (whole entry): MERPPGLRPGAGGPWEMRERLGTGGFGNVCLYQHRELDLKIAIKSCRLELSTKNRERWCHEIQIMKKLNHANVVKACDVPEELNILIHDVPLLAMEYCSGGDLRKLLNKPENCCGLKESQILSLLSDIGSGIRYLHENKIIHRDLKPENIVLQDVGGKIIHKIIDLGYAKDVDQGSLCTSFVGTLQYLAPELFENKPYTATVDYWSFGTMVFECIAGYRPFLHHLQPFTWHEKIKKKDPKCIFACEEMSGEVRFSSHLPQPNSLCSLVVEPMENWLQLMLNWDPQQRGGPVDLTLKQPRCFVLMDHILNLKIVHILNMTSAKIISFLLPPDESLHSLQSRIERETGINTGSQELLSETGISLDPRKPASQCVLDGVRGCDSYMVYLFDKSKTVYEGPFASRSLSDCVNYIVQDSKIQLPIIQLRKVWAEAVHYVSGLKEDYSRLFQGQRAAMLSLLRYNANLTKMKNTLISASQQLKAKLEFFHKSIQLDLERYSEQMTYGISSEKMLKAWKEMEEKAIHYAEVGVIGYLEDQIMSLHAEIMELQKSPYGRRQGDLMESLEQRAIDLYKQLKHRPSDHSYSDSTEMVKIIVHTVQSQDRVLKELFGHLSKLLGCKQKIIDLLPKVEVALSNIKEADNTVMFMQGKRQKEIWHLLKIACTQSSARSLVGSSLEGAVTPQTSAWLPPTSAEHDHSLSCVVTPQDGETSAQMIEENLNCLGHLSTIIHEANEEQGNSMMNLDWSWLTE

[7] = target: T3, Inhibitor of nuclear factor kappa-B kinase subunit beta (Homo sapiens) (UniProt O14920); settings: at 0.1 µM
T3 sequence (whole entry): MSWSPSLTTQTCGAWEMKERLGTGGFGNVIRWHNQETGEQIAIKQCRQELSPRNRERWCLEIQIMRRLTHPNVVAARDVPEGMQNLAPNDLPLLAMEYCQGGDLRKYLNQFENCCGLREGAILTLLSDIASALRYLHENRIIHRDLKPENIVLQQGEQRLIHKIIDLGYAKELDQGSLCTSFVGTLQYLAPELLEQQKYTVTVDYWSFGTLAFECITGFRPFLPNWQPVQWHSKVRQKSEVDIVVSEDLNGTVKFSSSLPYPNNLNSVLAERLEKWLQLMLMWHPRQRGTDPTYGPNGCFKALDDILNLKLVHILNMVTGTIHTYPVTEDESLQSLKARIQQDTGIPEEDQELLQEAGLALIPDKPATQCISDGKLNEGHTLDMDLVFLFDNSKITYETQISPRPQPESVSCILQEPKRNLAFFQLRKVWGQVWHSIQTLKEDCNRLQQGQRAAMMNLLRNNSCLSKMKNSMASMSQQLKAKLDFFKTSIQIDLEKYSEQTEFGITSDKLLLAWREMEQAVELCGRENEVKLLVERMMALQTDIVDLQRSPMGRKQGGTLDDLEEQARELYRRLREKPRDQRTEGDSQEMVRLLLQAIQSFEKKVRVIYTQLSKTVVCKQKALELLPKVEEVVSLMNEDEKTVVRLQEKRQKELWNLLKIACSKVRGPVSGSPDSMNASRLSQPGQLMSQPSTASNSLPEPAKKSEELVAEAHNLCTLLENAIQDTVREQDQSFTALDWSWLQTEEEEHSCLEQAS

[8] = target: T3, Inhibitor of nuclear factor kappa-B kinase subunit beta (Homo sapiens); settings: at 1 µM
[9] = target: T4, Inhibitor of nuclear factor kappa-B kinase subunit epsilon (Homo sapiens) (UniProt Q14164); settings: at 0.1 µM;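 note: mean inhibition of IKKε reported, from the GSK PKIS dataset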
T4 sequence (whole entry): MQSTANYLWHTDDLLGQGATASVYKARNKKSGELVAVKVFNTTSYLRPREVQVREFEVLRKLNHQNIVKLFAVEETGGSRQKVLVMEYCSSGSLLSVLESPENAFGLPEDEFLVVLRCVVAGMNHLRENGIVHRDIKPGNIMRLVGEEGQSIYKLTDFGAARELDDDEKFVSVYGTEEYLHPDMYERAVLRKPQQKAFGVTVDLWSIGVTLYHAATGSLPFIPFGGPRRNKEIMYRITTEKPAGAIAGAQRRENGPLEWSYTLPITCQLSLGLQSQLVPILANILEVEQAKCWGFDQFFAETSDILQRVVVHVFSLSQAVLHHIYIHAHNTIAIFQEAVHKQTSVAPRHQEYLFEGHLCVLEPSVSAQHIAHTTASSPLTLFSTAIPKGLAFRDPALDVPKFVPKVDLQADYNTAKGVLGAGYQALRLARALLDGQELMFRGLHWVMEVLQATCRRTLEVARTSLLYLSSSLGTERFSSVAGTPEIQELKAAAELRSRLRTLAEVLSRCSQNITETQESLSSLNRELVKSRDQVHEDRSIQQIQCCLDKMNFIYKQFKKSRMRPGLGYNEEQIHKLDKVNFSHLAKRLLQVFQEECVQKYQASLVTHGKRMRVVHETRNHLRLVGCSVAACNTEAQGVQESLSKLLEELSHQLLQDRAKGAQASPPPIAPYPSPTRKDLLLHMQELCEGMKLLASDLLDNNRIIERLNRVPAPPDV

Chain of Casein kinase II subunit alpha (Homo sapiens) (P68400 whole entry, looked up): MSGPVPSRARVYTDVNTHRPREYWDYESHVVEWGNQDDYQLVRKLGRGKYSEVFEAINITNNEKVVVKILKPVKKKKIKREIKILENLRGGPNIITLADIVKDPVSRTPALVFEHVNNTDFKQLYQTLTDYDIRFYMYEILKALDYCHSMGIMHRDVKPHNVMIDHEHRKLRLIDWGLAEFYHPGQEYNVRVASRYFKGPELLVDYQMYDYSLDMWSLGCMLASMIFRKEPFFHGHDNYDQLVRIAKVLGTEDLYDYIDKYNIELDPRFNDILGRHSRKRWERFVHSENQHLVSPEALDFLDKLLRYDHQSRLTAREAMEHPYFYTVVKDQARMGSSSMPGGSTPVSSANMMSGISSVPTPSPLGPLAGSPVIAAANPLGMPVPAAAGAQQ
Chain of Sphingosine kinase 1 (Homo sapiens) (Q9NYA1 whole entry): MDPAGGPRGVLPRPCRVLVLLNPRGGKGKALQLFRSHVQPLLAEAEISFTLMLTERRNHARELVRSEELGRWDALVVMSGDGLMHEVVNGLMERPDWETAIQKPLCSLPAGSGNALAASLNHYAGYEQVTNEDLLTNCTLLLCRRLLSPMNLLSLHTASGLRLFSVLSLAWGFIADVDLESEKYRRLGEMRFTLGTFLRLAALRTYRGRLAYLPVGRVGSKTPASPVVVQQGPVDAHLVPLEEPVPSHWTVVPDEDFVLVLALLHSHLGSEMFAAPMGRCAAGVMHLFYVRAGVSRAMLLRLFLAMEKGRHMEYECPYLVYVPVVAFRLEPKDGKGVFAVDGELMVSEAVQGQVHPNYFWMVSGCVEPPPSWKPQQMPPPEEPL

Work on CN(c1ccc(NC(=O)Nc2c(Cl)cccc2Cl)cc1)c1ccnc(Nc2cccc(CS(C)(=O)=O)c2)n1 yielded an inhibition [1] of -2.39%, an inhibition [2] of 0.77% and an inhibition [3] of -0.82%. It also gave an inhibition [4] of 2.18%, an inhibition [5] of 6.66% and an inhibition [6] of -7.42%. The inhibition [7] was 3.11%, the inhibition [8] was 2.65% and the inhibition [9] was 6.91%.
